This note sets out measurements from PubChem BioAssay (EPA / NIEHS).

Several values for one entry are separate records, joined by “and”; a condition that tells them apart may be missing. Equal values may be shown once. Records with an inconclusive call do not appear. The source holds several records for some structures; these can differ, active in one and inactive in another. Activity calls are given as the source filed them. Rule for the calls: active = hit-call score of the fitted dose curve at least 0.9, where 1 is the maximum; inconclusive = response in the unintended direction; inactive = score below 0.9.

The test is described as follows: Tanguay_ZF_120hpf_PIG_legacy: (Legacy) Oregon State University Tanguay Lab 120 Hour Post-fertilization zebrafish Assay for Pigmentation Malformation (AID 2283650).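 Note: dechorionated Tropical 5D zebrafish embryos exposed singly from 6 to 120 hpf.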 As to the method: Tanguay_ZF_120hpf_legacy is a whole embryo, multiplexed endpoint assay using zebrafish larvae exposed for 120 hours post fertilization on a 96-well plate.Tanguay_ZF_120hpf_PIG_legacy is one of one assay component(s) measured or calculated from the Tanguay_ZF_120hpf_legacy assay. It is designed to make measurements of zebrafish development as detected with brightfield microscopy of developing zebrafish embryos.Data from the assay component Tanguay_ZF_120hpf_PIG_legacy was analyzed into 1 assay endpoints. This assay endpoint, Tanguay_ZF_120hpf_PIG_legacy, was analyzed in the positive analysis fitting direction relative to DMSO as the negative control and baseline of activity. Using a type of morphology reporter, gain-of-signal activity can be used to understand changes in developmentals as they relate to the whole embryo. To generalize the intended target to other relatable targets, this assay endpoint is annotated to the zebrafish development intended target family, where the subfamily is embryonic pigmentation.
Zebrafish husbandry: Tropical 5D wild-type adult zebrafish were housed in at an approximate density of 1000 per 100 gallon tank at the Sinnhuber Aquatic Research Laboratory, Oregon State University, Corvallis, OR. Each tank was kept at standard laboratory conditions of 28C on a 14-h light/10-h dark photoperiod in fish water consisting of reverse osmosis water supplemented with a commercially available salt (Instant Ocean). Spawning funnels were placed into the tanks the night prior, and embryos were collected and staged. To increase bioavailability, the chorion was enzymatically removed using pronase (63.6mg/ml, >/= 3.5U/mg, Sigma-Aldrich: P5147) at 4 hours post fertilization (hpf) using a custom automated dechorionator.Chemical exposures: Six hpf dechorionated embryos were placed 1 embryo per well in a 96-well plate prefilled with 90 ul of EM using automated embryo placement systems (AEPS). Ten microliters of each row of dilution plate 2 was added to 2 exposure plates. The final DMSO concentration used was 0.64% (vol/vol). Thirty-two embryos were also exposed to 5uM trimethyltin chloride (positive control). Plates were sealed to prevent evaporation and foil covered to reduce light exposure and kept in a 28C incubator. Embryos were statically exposed until 120 hpf. At 24 hpf, embryos were assessed for photomotor response using a custom photomotor response analysis tool (PRAT) and for developmental toxicity endpoints (MO24: mortality at 24 hpf, DP: developmental progression, SM: spontaneous movement, and NC: notochord distortion). At 120 hpf, locomotor activity was measured using Viewpoint Zebralab and assessed for 18 endpoints. Zebrafish acquisition and analysis program (ZAAP), a custom program designed to inventory, acquire, and manage zebrafish data, was used to collect developmental endpoints as either present or absent (i.e., binary responses were recorded). If mortality occurred for an embryo (at either 24 or 120 hpf), the non-mortality endpoints were not measured.
As to `O=C(Nc1ccccc1)Nc1cnns1`, the call was inactive.

`CN1CSC(=S)N(C)C1`: the compound was classed as inactive.

For the compound `CCN(CC)C(=O)SCc1ccc(Cl)cc1`, the call was inactive.

With `CC(C)N(C(=O)COc1nnc(C(F)(F)F)s1)c1ccc(F)cc1`, the compound was classed as inactive.

For `N#CN`, the compound was classed as inactive.

Take `COP(=O)(OC)OC=C(Cl)Cl`: the compound was called inactive.

With `O=C1c2ccccc2C(=O)N1SC(Cl)(Cl)Cl`, the compound was called inactive.

In the case of `O=S(=O)(O)C(F)(F)C(F)(F)C(F)(F)C(F)(F)C(F)(F)C(F)(F)C(F)(F)C(F)(F)F`, the outcome was inactive and the AC50 (as a rule, the concentration at which the activity in the assay is half-maximal) was 46.6 µM (active).

Turning to `CC(C)(C)C(O)C(Oc1ccc(Cl)cc1)n1cncn1` (stereo not given), the result was inactive; the AC50 was 44.2 µM (active) and 47.8 µM (active).

On to `O=S1OCC2C(CO1)C1(Cl)C(Cl)=C(Cl)C2(Cl)C1(Cl)Cl` (stereo not given), for which the compound was called inactive.

Turning to `COP(=S)(OC)Oc1ccc([N+](=O)[O-])cc1`, the result was inactive.

Turning to `Cc1[nH]c(=O)n(C(C)(C)C)c(=O)c1Cl`, the call was inactive.

On to `COc1nn(CSP(=S)(OC)OC)c(=O)s1`, for which the call was inactive.

With `Oc1ccc(Cl)cc1Cc1ccccc1`, the call was inactive.

For the compound `CC1(C)C(C=C(Cl)Cl)C1C(=O)OC(C#N)c1ccc(F)c(Oc2ccccc2)c1` (stereo not given), the compound was called inactive.

On to `Clc1ccccc1-c1nnc(-c2ccccc2Cl)nn1`, for which the compound was classed as inactive.

As to `ClC1C(Cl)C(Cl)C(Cl)C(Cl)C1Cl` (stereo not given), the outcome was inactive.

In the case of `COP(=S)(OC)Oc1ccc(SC)c(C)c1`, the outcome was inactive.

Turning to `CC[C@H](C)[C@H]1O[C@]2(C=C[C@@H]1C)C[C@@H]1C[C@@H](C/C=C(\C)[C@@H](O[C@H]3C[C@H](OC)[C@@H](O[C@H]4C[C@H](OC)[C@@H](O)[C@H](C)O4)[C@H](C)O3)[C@@H](C)/C=C/C=C3\CO[C@@H]4[C@H](O)C(C)=C[C@@H](C(=O)O1)[C@]34O)O2` (tested in a mixture with another compound), the result was inactive.

Turning to `O=C(O)CCCOc1ccc(Cl)cc1Cl`, the compound was classed as inactive.

For the compound `C#CCN1C(=O)COc2cc(F)c(N3C(=O)C4=C(CCCC4)C3=O)cc21`, the call was inactive.

In the case of `Oc1cc(Cl)ccc1Oc1ccc(Cl)cc1Cl`, the compound was called inactive.

As to `CC(C)OC(=O)Nc1cccc(Cl)c1`, the outcome was inactive.

Take `CC1(c2ccc(Oc3ccccc3)cc2)OC(=O)N(Nc2ccccc2)C1=O` (stereo not given): the outcome was inactive.

For `N#Cc1c(Cl)c(Cl)c(Cl)c(C#N)c1Cl`, the compound was classed as inactive.

With `CCc1ccc(C(=O)NN(C(=O)c2cc(C)cc(C)c2)C(C)(C)C)cc1`, the compound was classed as inactive.

As for `CCCN(CCC)c1c([N+](=O)[O-])cc(C(F)(F)F)cc1[N+](=O)[O-]`, the result was inactive.

For the compound `O=C(NC(=O)c1c(F)cccc1F)Nc1ccc(OC(F)(F)C(F)OC(F)(F)F)c(Cl)c1` (stereo not given), the compound was called inactive.

With `OCCOc1ccccc1`, the result was inactive.

In the case of `CNC(=O)/C=C(\C)OP(=O)(OC)OC`, the compound was called inactive.

In the case of `CNC(=O)Oc1ccccc1OC(C)C`, the compound was called inactive.

On to `O=C(O)COc1ccc(Cl)cc1Cl`, for which the result was inactive.

As for `C[C@H]1[C@H](c2ccc(Cl)cc2)SC(=O)N1C(=O)NC1CCCCC1`, the compound was called inactive.

Consider `CCC(C)Nc1c([N+](=O)[O-])cc(C(C)(C)C)cc1[N+](=O)[O-]` (stereo not given), for which the compound was called inactive.

With `O=[N+]([O-])c1c(Cl)c(Cl)c(Cl)c(Cl)c1Cl`, the outcome was inactive.

As to `CCC(C)(C)C(=O)OC1=C(c2ccc(Cl)cc2Cl)C(=O)OC12CCCCC2`, the compound was called inactive.

`CC(C)(C)C(O)/C(=C\c1ccc(Cl)cc1Cl)n1cncn1` (stereo not given): the outcome was inactive.

With `CCOCN(C(=O)CCl)c1c(C)cccc1CC`, the call was inactive.
